High-throughput results from PubChem.
KDM5B inhibitor: Primary screen for KDM5B Histone Demethylases FDH-coupled qHTS; AID 1347165, 2019; KDM5B demethylase, FDH-coupled NADH fluorescence (FDH is formaldehyde dehydrogenase); Lysine-specific demethylase 5B (Homo sapiens), Q9UGL1; Potency, µM (doses to about 57.7 µM), actives largely listed as inhibitors; 220,000 compounds, 2.6% hits; active = well fitted inhibition curve with a large enough effect; note: 0% is about no effect; nearly all actives have a fitted effect of over 70% in size
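Measured: NADH fluorescence change, 30 min, RT. System: KDM5BΔAP 200 nM final, H3K4me3 peptide, α-KG, Fe(II), ascorbate, NAD⁺ plus FDH, pH 7.5 HEPES. Compounds: titrated, 10 min pre-incubation with enzyme.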
* = called active by the depositor; i = inactive. This is one part of a sample in which hits are shown more often than they occur. Potency is the fitted concentration of half-maximal effect.

SMILES	KDM5B inhibitor
COc1ccc(-c2noc(-c3nc(Cc4cccc(F)c4)no3)n2)cc1OC	25.1µM*
COc1ccc(NC(=O)CCc2ncc(-c3ccccc3)o2)c(OC)c1	i
CCCc1ccc(NC(=O)CC2(C(=O)O)CCCC2)cc1	i
Cc1cc(-c2cnc3[nH]cc(CC(N)=O)c3c2)ccn1	i
CC(=O)Nc1cccc(-c2ncc3c(n2)OCCN(Cc2ccc(F)cc2F)C3=O)c1	31.6µM*
Cc1ccc(CNC(=O)c2ccccc2NC(=O)Cn2cnc3c2c(=O)n(C)c(=O)n3C)cc1	i
COc1ccc(C(=O)N2CCn3c(nnc3C3CCNCC3)C2)cc1	i
COc1cc(/C=C(/C#N)C(=O)Nc2cccc3ncccc23)cc(OC)c1OC	i
Cc1noc(C)c1-c1cc2c(cc(C)n2CCN(C)C)c(-c2cccc(O)c2)n1	i
Cc1ccc(C2Cn3nnc(-c4noc(-c5ccc(C)s5)n4)c3CO2)cc1 (centres undefined)	12.6µM*
O=c1c2nc(-c3ccsc3)ccc2ncn1-c1ccccc1	39.8µM*
CC1(c2noc(C3CC3)n2)CCN(C(=O)CCC(=O)N2CC(=O)Nc3ccccc32)CC1	i
COc1ccc(-c2nc(N3CCOCC3)cc3c2CN(CC2CC2)C3=O)cn1	35.5µM*
COC(=O)[C@H](Cc1ccc(OC)cc1)NC(=O)[C@H]1CN(S(=O)(=O)c2ccccc2)CCN1C(=O)NC1CCCCC1	i
N#Cc1ncn(Cc2nc(-c3ccc(F)cc3)no2)n1	i
CCOCCCNC(=O)[C@H]1CN(Cc2ccccc2)C[C@H]1C(=O)O	i
COc1ccccc1-c1[nH]nc2ncc(CNc3ccccn3)nc12	i
O=c1oc(-c2ccc(F)cc2)nn1CC(O)COc1ccc(-c2ccccc2)cc1 (centres undefined)	i
COc1ccc(C(=O)c2ccccc2)c(OC(=O)c2ccccc2Sc2ccccc2C#N)c1	i
O=CN1CCC(n2cnc3cccnc32)CC1	i
Cc1nc(Oc2ccc(F)cc2)c2c3c(sc2n1)CCCC3	i
CN(C)[C@@H]1CN(Cc2ccc(C#N)cc2)CC[C@@H]1CNC(=O)C1CC1	i
CSc1ccccc1NC(=O)C1CC=CCC1 (centres undefined)	i
CC1(C)C(=O)N(Cc2ccccc2)[C@H]2CN(Cc3ccncc3)C[C@H]2[S+]1(=O)[O-]	i
CSCC(=O)N1CC[C@H](NC(=O)NC2CCCCC2)[C@H]1C(=O)N[C@H](Cc1ccccc1)C(N)=O	i
SMILES	KDM5B inhibitor
Nc1nc2c(s1)C(c1cccc(F)c1F)CC(=O)N2 (centres undefined)	22.4µM*
COc1ccc(C(=O)N2CCc3nc(C(C)C)nc(-c4ccc(OC)cc4)c3C2)cc1	i
COc1ccc(C(=O)N2CCN(c3nc4ncccc4o3)CC2)cc1C#N	i
CS(=O)(=O)N1CCCN(C(=O)c2cnn(Cc3ccccc3Cl)c2)CC1	i
COc1cccc(-c2nc(CSc3ccc4c(c3)OCCCO4)cs2)c1OC	i
COC(=O)CNC(=O)c1nc(-c2cccnc2)c2ccccn12	i
CC(C)(C)C(C)(O)C#CCN1CCCC1 (centres undefined)	i
NCCC(=O)Nc1ccccc1	i
CN1CCN(S(=O)(=O)c2ccc(N3CCN(c4ccccc4Cl)CC3)nc2)CC1	i
CN(C)c1cccc(C(=O)NC2CCN(c3cc(-c4ccccc4)[nH]n3)C2)c1 (centres undefined)	25.1µM*
CCOC(=O)C(CC)Oc1ccc2c(=O)c(Oc3cccc(C)c3)c(C(F)(F)F)oc2c1 (centres undefined)	i
O=C(N[C@@H]1CCOC[C@H]1OCCO)C1CCN(Cc2ccco2)CC1	i
COCCN1C(=O)C(=O)/C(=C(/O)c2ccc(OC)c(C)c2)C1c1ccc(Cl)c(Cl)c1 (centres undefined)	i
CC(C)OCCN1CCC(N2CCCC2)CC1	i
Cn1nccc1C(=O)N1CCN(C2CCN(Cc3cccnc3)C2=O)CC1 (centres undefined)	i
CC[C@H]1CN(S(=O)(=O)c2ccc(OC)cc2)CC[C@H]1CC(=O)O	i
COc1cc(-c2ncccc2C(=O)N2CCCC2)cc(OC)c1OC	i
O=C(C1CCc2nnc(-c3ccc(Cl)cc3Cl)n21)N1CCOCC1 (centres undefined)	i
Fc1ccc2nc(CO[C@H]3CN(Cc4ccccc4)C[C@H]3F)[nH]c2c1	i
c1ccc(-c2n[nH]c(C3CCCCN3)n2)cc1 (centres undefined)	i
COc1ccc2c(c1)cc(C(=O)N1Cc3[nH]cnc3CC1C(=O)O)n2C (centres undefined)	17.8µM*
Cc1ccc(C(=O)NC(C)c2ccc(F)c(F)c2)s1 (centres undefined)	i
CC(=O)Oc1ccc2c(-c3cc4ccccc4oc3=O)cc(=O)oc2c1	i
CC(C)CN1CCC[C@H]1c1nc(-c2ccnc(N3CCOCC3)c2)no1	31.6µM*
COc1cnc(CSc2nc(C)cc(C)n2)cc1OCC(=O)N1CCc2ccccc21	i
SMILES	KDM5B inhibitor
COc1ccc(-c2cc(-c3cccc(CO)c3)cn3cncc23)cn1	35.5µM*
CCOC(=O)c1sc2cccc(F)c2c1COC(=O)c1ccoc1C	i
CCc1noc(-c2ccn3c(CNC(=O)c4cc(F)cc(F)c4)nnc3c2)n1	25.1µM*
O=C(CCn1ccc2cc(S(=O)(=O)N3CCCCC3)ccc21)NCCN1CCCCCC1	i
O=C(NC1CCCCCCC1)c1cc2cccc([N+](=O)[O-])c2[nH]1	i
COc1cc2c(cc1OC)C(C[C@H]1CN(S(=O)(=O)c3ccc(Cl)cc3)CC[C@H]1CC(=O)O)=NCC2	28.2µM*
Cc1nccn1CCNC(=O)c1ccc(N2CC3CC(C2)[C@H]2CCCC(=O)N2C3)nc1 (some centres undefined)	i
COCCCNC(=O)c1cc(Nc2ccc(C)c(C)c2)nc2ccccc12	i
COc1cc(Nc2nc(-c3cccc(OC)c3OC)no2)cc(OC)c1OC	i
COc1cccc(C2C(C(=O)Nc3ccccc3)=C(C)Nc3ncnn32)c1OC (centres undefined)	i
C[S+](=O)([O-])CCn1ncc2cc(OCc3cccc(-c4cncnc4)c3)ccc21	i
N#Cc1ccccc1OCC(=O)OCc1ccc(C(N)=O)cc1	i
CC(C)CNc1ccc2c(n1)C(C)(C(=O)NC1CCN(C)CC1)CN(Cc1ccccc1)C2 (centres undefined)	i
CC(C)c1nc2c(c(-c3ccc(O)cc3)n1)CCN(Cc1ccccc1C(F)(F)F)CC2	i
CCCCc1c(C)[nH]c2c(C)cccc2c1=S	i
CC1CCc2c(-c3cccc(O)c3)nc3ccc4ccccc4c3c2C1 (centres undefined)	i
Cc1cc2c(-c3ccccc3F)nc(-c3c(C)noc3C)cc2[nH]1	35.5µM*
COc1ccc(-c2ccnc3nc(C4CC4)nn23)c(F)c1	25.1µM*
C=CCNC(=O)N[C@H]1CCN(C(=O)CC(C)(C)C)[C@@H]1C(=O)N(C)CC(N)=O	i
Cc1ccc(-c2nnc([C@H]3CCN(Cc4ccc(S(C)(=O)=O)cc4)C3)o2)cc1	i
COc1ccc(CC(=O)NC2CCN(c3cc(-c4ccc(OC)cc4)[nH]n3)CC2)cc1	i
O=C(Nc1ccccc1F)N1CC2CCC(C1)N2Cc1cccc(Cl)c1	i
